Values without a mark were called inactive. Records with an inconclusive call do not appear. Activity calls are given as the source filed them. Unless noted, the call rests on the fitted dose curve; in most records, active means well fitted curve in the direction sought with a large enough effect in the repeat runs; inconclusive means weak or mixed curves; inactive means no such curve, though single readings can be large; an effect the other way counts as inactive or inconclusive.

Assay [1] in a line: qHTS assay for identifying genotoxic compounds that show differential cytotoxicity against isogenic chicken DT40 cell lines with known DNA damage response pathways - wild type cell line (AID 743012). Further: nearly all actives have a fitted effect of over 60% in size. In short, it runs like this: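 Viability by ATP luminescence (CellTiter-Glo, 30 min RT) after 40 h compound treatment at 37 C/5% CO2, using 300 parental DNA repair-proficient DT40 cells per well.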
Background: In qHTS, concentration-response curves come from the screen itself.

Assay [2] is described as follows: qHTS assay for identifying genotoxic compounds that show differential cytotoxicity against isogenic chicken DT40 cell lines with known DNA damage response pathways - Rev3 mutant cell line (AID 743014). Further: nearly all actives have a fitted effect of over 55% in size.
A short description of assay [3]: qHTS assay for identifying genotoxic compounds that show differential cytotoxicity against isogenic chicken DT40 cell lines with known DNA damage response pathways - Rad54/Ku70 mutant cell line (AID 743015). Further: nearly all actives have a fitted effect of over 60% in size. Further: potency means the concentration at half of the fitted maximal effect.
Assay [4] in a line: qHTS assay to identify small molecule antagonists of the androgen receptor (AR) signaling pathway - cell viability counter screen (AID 743033; further: nearly all actives have a fitted effect of over 45% in size).
For assay [5], the target named is Androgen receptor (Homo sapiens) (UniProt P10275). As to the kind of experiment: qHTS assay to identify small molecule agonists of the androgen receptor (AR) signaling pathway (AID 743036; active means well fitted activation curve with a large enough effect in the signal ratio in the repeat runs, with a control signal flat, not every such curve was filed as active; the % refers to the signal ratio). The method in brief:
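Reporter line: GeneBLAzer AR-UAS-bla-GripTite (HEK293). Steps: plate cells, 4 h rest, add compounds, 16 h at 37C, add LiveBLAzer B/G substrate, 2 h at RT, read fluorescence.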

For assay [6] the target is unchanged. As to the kind of experiment: qHTS assay to identify small molecule agonists of the androgen receptor (AR) signaling pathway using the MDA cell line (AID 743040; further: nearly all actives have a fitted effect of over 20% in size). The method in brief:
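Stable MMTV-luciferase reporter in MDA-kb2 cells; note the promoter carries GR as well as AR response elements. 16 h compound treatment, 37C, 0% CO2; ONE-Glo luminescence endpoint.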

A short description of assay [7]: qHTS assay to identify small molecule antagonists of the androgen receptor (AR) signaling pathway using the MDA cell line - cell viability counter screen (AID 743041; further: nearly all actives have a fitted effect of over 45% in size). The method in brief:
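Using the breast carcinoma line MDA-kb2 AR-luc, test chemicals were co-incubated with R1881 for 16 h; CellTiter-Fluor reagent, added at 15.5 h, provided a fluorescence measure of live cells.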

The target in assay [8] is Androgen receptor (Homo sapiens) (UniProt P10275). As to the kind of experiment: qHTS assay to identify small molecule antagonists of the androgen receptor (AR) signaling pathway using the MDA cell line (AID 743042; further: nearly all actives have a fitted effect of over 55% in size). In short, it runs like this:
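Antagonist mode: compounds plus R1881 agonist added to MDA-kb2 AR-luc cells, incubated 16 h at 37C. Luciferase reporter luminescence quantified, with multiplexed CellTiter-Fluor readout for cell viability.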

Assay [9] in a line: qHTS assay to identify small molecule antagonists of the thyroid receptor (TR) signaling pathway - cell viability counter screen (AID 743064). Further: nearly all actives have a fitted effect of over 50% in size. In short, it runs like this:
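Plate GH3.TRE-Luc cells; incubate 4 h at 37 °C; add compound, then T3 to 1 nM final; incubate 23.5 h; add CellTiter-Fluor; incubate 30 min at 37 °C, 5% CO2; read fluorescence.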

A short description of assay [10]: qHTS assay to identify small molecule antagonists of the thyroid receptor (TR) signaling pathway (AID 743065). Further: series mostly up to about 70 µM; nearly all actives have a fitted effect of over 55% in size. In short, it runs like this:
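Antagonism measured as loss of luciferase signal in GH3 cells stably carrying a TRE-luciferase reporter, co-treated with compound and T3 (1 nM final) for 23.5 h at 37 C. Viability was read in the same well by CellTiter-Fluor.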

In assay [11] the test system is thyroid hormone receptor (rat, GH3 cells). As to the kind of experiment: qHTS assay to identify small molecule agonists of the thyroid receptor (TR) signaling pathway (AID 743066; calls by dose curve).
In assay [12] the target is Estrogen receptor (Homo sapiens) (UniProt P03372). As to the kind of experiment: qHTS assay to identify small molecule antagonists of the estrogen receptor alpha (ER-alpha) signaling pathway (AID 743069; active means well fitted curve in the direction sought with a large enough effect in the signal ratio in the repeat runs, not every such curve was filed as active; the % refers to the signal ratio). The method in brief:
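Fluorescence intensity from a beta-lactamase FRET substrate served as the read-out. Cells: HEK293 with stably integrated ER-alpha-UAS-bla reporter. Agonist 17beta-estradiol was co-added with compounds; incubation 18 hr at 37C, substrate 2 hr at room temperature.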

Assay [13] can be described thus: qHTS assay to identify small molecule antagonists of the estrogen receptor alpha (ER-alpha) signaling pathway - cell viability counter screen (AID 743074; calls by dose curve; further: nearly all actives have a fitted effect of over 45% in size).
The target in assay [14] is Estrogen receptor (Homo sapiens) (UniProt P03372). As to the kind of experiment: qHTS assay to identify small molecule agonists of the estrogen receptor alpha (ER-alpha) signaling pathway (AID 743075; calls by dose curve).
Estrogen receptor (Homo sapiens), sequence (P03372 whole entry, looked up): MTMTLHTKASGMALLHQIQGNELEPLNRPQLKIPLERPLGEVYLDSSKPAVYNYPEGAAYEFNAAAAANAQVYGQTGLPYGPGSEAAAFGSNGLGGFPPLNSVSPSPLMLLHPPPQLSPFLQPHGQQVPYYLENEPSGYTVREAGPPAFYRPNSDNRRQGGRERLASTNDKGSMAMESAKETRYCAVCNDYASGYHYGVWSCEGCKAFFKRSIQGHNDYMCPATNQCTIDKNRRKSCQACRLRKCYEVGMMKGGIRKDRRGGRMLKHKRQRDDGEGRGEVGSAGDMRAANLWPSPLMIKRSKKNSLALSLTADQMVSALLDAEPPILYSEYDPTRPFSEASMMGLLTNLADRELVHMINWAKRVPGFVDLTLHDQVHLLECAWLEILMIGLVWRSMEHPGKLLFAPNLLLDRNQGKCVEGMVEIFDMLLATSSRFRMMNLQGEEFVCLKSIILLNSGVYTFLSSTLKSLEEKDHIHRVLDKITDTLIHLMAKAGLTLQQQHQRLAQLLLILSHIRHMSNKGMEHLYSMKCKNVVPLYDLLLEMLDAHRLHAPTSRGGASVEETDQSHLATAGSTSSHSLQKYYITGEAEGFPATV
For assay [15] the target is unchanged. As to the kind of experiment: qHTS assay to identify small molecule agonists of the estrogen receptor alpha (ER-alpha) signaling pathway using the BG1 cell line (AID 743079). Further: nearly all actives have a fitted effect of over 20% in size. Further: potency means the concentration at half of the fitted maximal effect.
Assay [16] is described as follows: qHTS assay to identify small molecule antagonists of the estrogen receptor alpha (ER-alpha) signaling pathway using the BG1 cell line (AID 743080; calls by dose curve;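 further: BG1 cells stimulated with 17beta-estradiol alongside compound; series mostly up to about 70 µM; nearly all actives have a fitted effect of over 25% in size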). The method in brief:
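Readout is ONE-Glo luminescence, taken 30 min at room temperature after reagent addition, preceded by a CellTiter-Fluor viability read; BG1-Luc-4E2 cells had received compound and 17beta-estradiol for 21.5 h at 37 C.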

Assay [17] is described as follows: qHTS assay to identify small molecule antagonists of the estrogen receptor alpha (ER-alpha) signaling pathway using the BG1 cell line - cell viability counter screen (AID 743081).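 Further: compound given together with 17beta-estradiol as the ER stimulus; series mostly up to about 70 µM; nearly all actives have a fitted effect of over 45% in size.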
For another assay, the target named is Aromatase (Homo sapiens) (UniProt P11511). As to the kind of experiment: qHTS assay to identify aromatase inhibitors (AID 743083). Further: series mostly up to about 70 µM; nearly all actives have a fitted effect of over 55% in size.
Aromatase (Homo sapiens), sequence (P11511 whole entry, looked up): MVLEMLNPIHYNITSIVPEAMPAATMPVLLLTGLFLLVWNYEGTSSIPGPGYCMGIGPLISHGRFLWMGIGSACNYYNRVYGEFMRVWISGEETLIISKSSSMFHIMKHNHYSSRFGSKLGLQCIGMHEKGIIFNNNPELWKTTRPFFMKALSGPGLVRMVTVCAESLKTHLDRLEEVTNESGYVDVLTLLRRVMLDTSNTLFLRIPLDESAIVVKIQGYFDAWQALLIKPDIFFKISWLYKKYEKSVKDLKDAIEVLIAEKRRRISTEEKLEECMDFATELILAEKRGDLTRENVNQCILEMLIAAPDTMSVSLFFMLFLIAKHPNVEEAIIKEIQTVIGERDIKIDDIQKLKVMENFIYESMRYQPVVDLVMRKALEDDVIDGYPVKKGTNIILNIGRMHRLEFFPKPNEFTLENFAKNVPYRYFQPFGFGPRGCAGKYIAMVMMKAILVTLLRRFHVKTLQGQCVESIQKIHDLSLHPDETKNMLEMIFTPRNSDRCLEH
A short description of assay [18]: qHTS assay to identify small molecule antagonists of the glucocorticoid receptor (GR) signaling pathway - cell viability counter screen (AID 720693). Further: nearly all actives have a fitted effect of over 55% in size.
The target of assay [19] is Androgen receptor (Homo sapiens) (UniProt P10275). As to the kind of experiment: qHTS assay to identify small molecule antagonists of the androgen receptor (AR) signaling pathway (AID 743035; active means well fitted inhibition curve with a large enough effect in the signal ratio in the repeat runs, not every such curve was filed as active; the % refers to the signal ratio). In short, it runs like this:
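Antagonist mode: AR-bla HEK293 cells co-treated with test compounds and agonist R1881 for 16 h at 37C, 5% CO2. Beta-lactamase activity read as FRET fluorescence after 2 h room-temperature substrate loading.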

Androgen receptor (Homo sapiens), sequence (P10275 whole entry, looked up): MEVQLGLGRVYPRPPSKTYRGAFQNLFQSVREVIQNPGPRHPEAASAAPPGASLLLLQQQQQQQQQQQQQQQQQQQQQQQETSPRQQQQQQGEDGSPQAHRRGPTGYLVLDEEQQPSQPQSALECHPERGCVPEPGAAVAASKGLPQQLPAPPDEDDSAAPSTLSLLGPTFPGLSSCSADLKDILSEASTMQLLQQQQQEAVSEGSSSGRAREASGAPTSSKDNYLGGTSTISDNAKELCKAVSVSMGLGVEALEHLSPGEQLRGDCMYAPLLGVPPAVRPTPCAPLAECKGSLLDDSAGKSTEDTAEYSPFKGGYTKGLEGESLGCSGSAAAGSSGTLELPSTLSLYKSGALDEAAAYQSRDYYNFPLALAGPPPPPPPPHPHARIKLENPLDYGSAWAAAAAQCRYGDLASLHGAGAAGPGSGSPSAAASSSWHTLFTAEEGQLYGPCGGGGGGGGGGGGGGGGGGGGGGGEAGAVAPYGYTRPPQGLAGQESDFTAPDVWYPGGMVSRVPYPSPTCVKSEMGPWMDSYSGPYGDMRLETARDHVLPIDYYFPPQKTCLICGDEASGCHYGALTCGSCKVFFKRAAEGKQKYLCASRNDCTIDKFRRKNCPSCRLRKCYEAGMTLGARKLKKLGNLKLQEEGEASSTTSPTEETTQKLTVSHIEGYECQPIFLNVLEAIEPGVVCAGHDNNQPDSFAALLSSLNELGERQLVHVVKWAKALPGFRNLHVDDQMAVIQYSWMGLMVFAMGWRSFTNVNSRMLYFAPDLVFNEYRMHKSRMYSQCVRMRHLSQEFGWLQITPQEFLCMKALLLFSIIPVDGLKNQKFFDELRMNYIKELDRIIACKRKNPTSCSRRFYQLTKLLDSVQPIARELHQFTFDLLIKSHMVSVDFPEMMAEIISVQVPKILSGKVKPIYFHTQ

On to `Cc1ncc(CSSCc2cnc(C)c(O)c2CO)c(CO)c1O`, for which the Potency entry in [1], in assay [2], in assay [3], in assay [6], in [7] and in assay [9] was “inactive” each time. Moreover, the Potency result in [10], in assay [11], in assay [12], in assay [14], in assay [15] and in [16] was “inactive” each time. In the assay with Aromatase (Homo sapiens), the Potency entry was “inactive”. Further, the call in [4], in assay [5], in assay [8], in assay [13] and in [17] was inactive.
In the case of `CCN1CCCC(OC(=O)C(c2ccccc2)c2ccccc2)C1` (configuration not stated), the call in assay [18], in assay [4] and in [13] was inactive. For the same compound, the Potency entry in [7], in [11], in [12], in assay [14], in [15] and in [16] was “inactive” throughout. Moreover, the Potency result with Aromatase (Homo sapiens) is “inactive”.
Turning to `CCCCCCCCN(C)CCCCCCCC`, the compound was called inactive in [18], in [4], in assay [8], in [13] and in assay [17]. Moreover, the Potency result in assay [19], in assay [6], in [9], in [10], in [11] and in assay [12] was “inactive” each time. Also, the Potency entry (in assay [14]; in assay [15]; in assay [16]; in the assay with Aromatase (Homo sapiens)) was “inactive” throughout.
`CCC(=O)/C=C/c1ccc(OC)cc1`: the result in assay [18], in assay [4] and in [17] was inactive. In addition, the Potency in assay [3] was 54.5 µM (active). Further, the Potency entry in assay [7], in assay [9], in assay [11], in assay [12], in assay [14] and in [15] was “inactive” in each case. In addition, the Potency result (in [16]; with Aromatase (Homo sapiens)) was “inactive” in each case.
Take `COc1ccc(N=[N+]([O-])c2ccc(OC)cc2)cc1`: the result in assay [18], in [4], in [13] and in [17] was inactive. Moreover, the Potency result (in [2]; in [3]; in assay [9]; in assay [11]; in [14]; with Aromatase (Homo sapiens)) was “inactive” each time. Besides, the Potency in [15] was 0.0679 µM (active).
For the compound `O=C(O)/C=C/c1ccc(/C=C/C(=O)O)cc1`, the Potency entry in assay [1], in assay [2], in assay [3], in [19], in [6] and in assay [7] was “inactive” throughout. The Potency result (in [9]; in assay [10]; in assay [11]; with Aromatase (Homo sapiens)) was “inactive” in each case. The result in [4], in assay [5], in assay [8], in assay [13] and in assay [17] was inactive.
For the compound `CCOC(=O)Cn1c(=O)sc2cccc(Cl)c21`, the compound was called inactive in assay [18], in assay [4], in [13] and in [17]. The Potency entry in assay [3], in assay [10], in [11], in assay [14], in assay [15] and in [16] was “inactive” throughout. The Potency entry with Aromatase (Homo sapiens) is “inactive”.
In the case of `NC(=O)c1ncn([C@@H]2O[C@H](CO)[C@@H](O)[C@H]2O)c1O`, the Potency entry in assay [1], in assay [2], in assay [3], in assay [7], in [9] and in assay [10] was “inactive” each time. For the same compound, the Potency entry (in assay [11]; in assay [12]; in [14]; in [15]; in assay [16]; with Aromatase (Homo sapiens)) was “inactive” throughout. Moreover, the result in assay [4], in assay [13] and in assay [17] was inactive.
Consider `CN(C)CCn1nnnc1SCC1=C(C(=O)O)N2C(=O)[C@@H](NC(=O)Cc3csc(N)n3)[C@H]2SC1`, for which the Potency entry in assay [1], in assay [2], in assay [3], in assay [19], in assay [6] and in [7] was “inactive” throughout. In addition, the Potency entry (in [10]; in assay [11]; in the assay with Aromatase (Homo sapiens)) was “inactive” throughout. For the same compound, the compound was called inactive in [4], in [5], in [8] and in assay [17].
On to `Nc1ccn(C2CO[C@H](CO)O2)c(=O)n1` (some centres not stated), for which the call in [18], in assay [4], in [13] and in assay [17] was inactive. Besides, the Potency result in [7], in assay [10], in assay [11], in assay [12], in assay [14] and in assay [15] was “inactive” each time. Further, the Potency entry (in assay [16]; with Aromatase (Homo sapiens)) was “inactive” throughout.
